PubChem BioAssay (NCATS)
“And” between values parts separate entries of the source, which are not always exact repeats. Equal entries are not always repeated. Results filed as inconclusive are left out. Where a call stands in place of a potency, no number is given. The source made the active and inactive calls. Unless noted, calls come from the whole dose curve; as a rule, active = well fitted curve in the direction sought with a large enough effect; inconclusive = small, poorly fitted or top-dose-only effect, or another doubt; inactive = no such curve, though single readings can be large; an effect the other way counts as inactive or inconclusive.

How the values were obtained:
[1] = target: Peroxisome proliferator-activated receptor delta (Homo sapiens) (UniProt Q03181); experiment: qHTS assay for small molecule agonists of peroxisome proliferator-activated receptor delta signaling (AID 588534; calls by dose curve)
Sequence of Peroxisome proliferator-activated receptor delta (Homo sapiens) (Q03181 whole entry, looked up): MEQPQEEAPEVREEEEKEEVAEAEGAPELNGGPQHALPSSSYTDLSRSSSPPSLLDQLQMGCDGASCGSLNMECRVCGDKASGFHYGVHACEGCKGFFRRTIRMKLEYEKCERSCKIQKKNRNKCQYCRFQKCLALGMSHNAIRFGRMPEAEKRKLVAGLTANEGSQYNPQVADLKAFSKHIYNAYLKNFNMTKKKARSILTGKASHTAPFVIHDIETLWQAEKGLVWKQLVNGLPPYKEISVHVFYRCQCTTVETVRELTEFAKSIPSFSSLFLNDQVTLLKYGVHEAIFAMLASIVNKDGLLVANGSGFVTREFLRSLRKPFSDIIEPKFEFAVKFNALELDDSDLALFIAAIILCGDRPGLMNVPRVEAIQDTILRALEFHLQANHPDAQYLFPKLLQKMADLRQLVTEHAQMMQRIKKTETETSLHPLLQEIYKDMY
How it was run: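 EC50 and efficacy values derive from Hill fits of a concentration series in a beta-lactamase reporter cell assay. Exposure is 18 hrs at 37 C, with CCF4 fluorescence as the readout.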

[2] = MultiTox-Fluor Cytotoxicity Assay - LYMP1-002 - Dead Cells (AID 960); note: nearly all actives have a fitted effect of over 60% in size
How it was run: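 Concentration-dependent increases in membrane-leaked protease activity are quantified in LYMP1-002 cells after 16 hr treatment; values are normalized against DMSO and tetraoctylammonium bromide (15 uM) controls and AC50 derived by Hill modeling.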

[3] = Cell Viability - LYMP2-009 (AID 968);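 note: series mostly up to about 92 µM; cells exposed to compound for 24 h at 37 °C; nearly all actives have a fitted effect of over 55% in size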
[4] = Cell Viability - LYMP2-021 (AID 974);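 note: compound exposure lasts 24 hours at 37 °C; nearly all actives have a fitted effect of over 55% in size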
How it was run: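 In qHTS format, compounds are tested against 2500 lymphoblastoid cells per well for 24 h; viable cell number is inferred from ATP-driven luciferase light, and Hill-equation fitting yields AC50 values.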

[5] = Cell Viability - LYMP2-010 (AID 981);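 note: cells exposed to compound for 24 hours at 37 °C; nearly all actives have a fitted effect of over 55% in size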
How it was run: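 This 24 hr viability screen uses LYMP2-010 lymphoblastoid cells, quantifies ATP via luciferase luminescence, and derives AC50 from Hill fits of qHTS concentration-response data.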

[6] = Cell Viability - LYMP2-012 (AID 982);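 note: cellular ATP by luciferase luminescence where a drop means cytotoxicity; cells exposed to compound for one day before reading; nearly all actives have a fitted effect of over 55% in size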
[7] = Cell Viability - LYMP2-016 (AID 984)
How it was run: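 Cells were seeded at 2500 per well and rested 5 hr before a 24 hr compound exposure at 37 C. Viability was then gauged as cellular ATP by luciferase luminescence, with AC50 values fitted to the Hill equation.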

[8] = Cell Viability - LYMP2-024 (AID 988); note: nearly all actives have a fitted effect of over 60% in size
How it was run: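 Cells at 2500 per well received compound for 24 hr after a 5 hr settling period. Viability was scored by CellTiter-Glo luminescence, with AC50 from Hill fits.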

[9] = target: Estrogen receptor (Homo sapiens) (UniProt P03372); experiment: qHTS assay for small molecule antagonists of estrogen receptor alpha signaling (AID 588513; active = well fitted curve in the direction sought with a large enough effect in the signal ratio, with a control signal flat, not every such curve was filed as active; the % refers to the signal ratio)
Sequence of Estrogen receptor (Homo sapiens) (P03372 whole entry, looked up): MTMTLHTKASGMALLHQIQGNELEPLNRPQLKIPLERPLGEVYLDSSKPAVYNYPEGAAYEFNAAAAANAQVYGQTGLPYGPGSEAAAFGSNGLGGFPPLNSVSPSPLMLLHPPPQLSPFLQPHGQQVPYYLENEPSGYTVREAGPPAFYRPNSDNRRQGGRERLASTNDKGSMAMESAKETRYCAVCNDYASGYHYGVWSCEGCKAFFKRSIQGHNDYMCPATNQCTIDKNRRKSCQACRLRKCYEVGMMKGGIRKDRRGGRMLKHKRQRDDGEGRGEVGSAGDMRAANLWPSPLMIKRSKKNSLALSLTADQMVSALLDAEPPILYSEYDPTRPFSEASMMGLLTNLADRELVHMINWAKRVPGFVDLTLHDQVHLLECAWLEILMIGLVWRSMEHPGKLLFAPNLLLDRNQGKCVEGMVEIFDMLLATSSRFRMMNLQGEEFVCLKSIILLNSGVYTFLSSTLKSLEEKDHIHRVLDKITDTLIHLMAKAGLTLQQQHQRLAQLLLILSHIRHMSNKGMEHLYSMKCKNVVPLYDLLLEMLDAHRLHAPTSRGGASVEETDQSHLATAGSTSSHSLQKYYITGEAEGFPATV
How it was run: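 Fluorescence from CCF4 substrate after 2 h at room temperature gave reporter activity; cells had been exposed to compound and 0.5nM 17-beta-estradiol for 18 h at 37 C. Hill-equation fitting yielded IC50 and maximal response.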

[10] = target: Estrogen receptor (Homo sapiens) (UniProt P03372); experiment: qHTS assay for small molecule agonists of estrogen receptor alpha signaling (AID 588514; calls by dose curve; note: nearly all actives have a fitted effect of over 70% in size)
How it was run: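 Fluorescence from CCF4 cleavage reports ER-alpha-driven beta-lactamase expression in HEK 293 cells treated 18 hrs at 37 C. Data normalized to 17-beta-estradiol (20 nM) and DMSO, fitted to Hill equation.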

[11] = target: Peroxisome proliferator-activated receptor gamma (Homo sapiens) (UniProt P37231); experiment: qHTS assay for small molecule agonists of peroxisome proliferator-activated receptor gamma signaling (AID 588536; active = well fitted curve in the direction sought with a large enough effect in the signal ratio, with a control signal flat, not every such curve was filed as active; the % refers to the signal ratio)
Sequence of Peroxisome proliferator-activated receptor gamma (Homo sapiens) (P37231 whole entry, looked up): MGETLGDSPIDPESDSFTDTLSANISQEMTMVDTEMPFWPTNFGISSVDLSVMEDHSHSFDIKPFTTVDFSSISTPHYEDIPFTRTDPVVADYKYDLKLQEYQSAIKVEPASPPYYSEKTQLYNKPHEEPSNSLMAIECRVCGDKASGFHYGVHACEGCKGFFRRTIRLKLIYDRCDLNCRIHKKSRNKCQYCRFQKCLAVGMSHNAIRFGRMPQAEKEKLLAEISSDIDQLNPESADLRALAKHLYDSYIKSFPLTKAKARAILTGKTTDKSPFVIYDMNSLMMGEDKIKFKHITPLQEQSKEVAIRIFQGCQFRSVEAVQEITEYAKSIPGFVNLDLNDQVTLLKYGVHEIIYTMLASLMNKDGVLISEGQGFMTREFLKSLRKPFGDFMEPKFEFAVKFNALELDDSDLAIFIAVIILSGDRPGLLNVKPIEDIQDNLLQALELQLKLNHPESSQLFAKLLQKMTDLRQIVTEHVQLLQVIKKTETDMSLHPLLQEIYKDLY
How it was run: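 Cells were plated and held 6–6.5 h at 37 C, then compounds were added as a titration series. After a further 16 h, CCF4 dye was loaded for 2 h at room temperature and emission at 460/530 nm recorded.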

[12] = target: Thyroid hormone receptor beta (Homo sapiens) (UniProt P10828); experiment: qHTS assay for small molecule agonists of thyroid hormone receptor beta signaling (AID 588545; calls by dose curve)
Sequence of Thyroid hormone receptor beta (Homo sapiens) (P10828 whole entry, looked up): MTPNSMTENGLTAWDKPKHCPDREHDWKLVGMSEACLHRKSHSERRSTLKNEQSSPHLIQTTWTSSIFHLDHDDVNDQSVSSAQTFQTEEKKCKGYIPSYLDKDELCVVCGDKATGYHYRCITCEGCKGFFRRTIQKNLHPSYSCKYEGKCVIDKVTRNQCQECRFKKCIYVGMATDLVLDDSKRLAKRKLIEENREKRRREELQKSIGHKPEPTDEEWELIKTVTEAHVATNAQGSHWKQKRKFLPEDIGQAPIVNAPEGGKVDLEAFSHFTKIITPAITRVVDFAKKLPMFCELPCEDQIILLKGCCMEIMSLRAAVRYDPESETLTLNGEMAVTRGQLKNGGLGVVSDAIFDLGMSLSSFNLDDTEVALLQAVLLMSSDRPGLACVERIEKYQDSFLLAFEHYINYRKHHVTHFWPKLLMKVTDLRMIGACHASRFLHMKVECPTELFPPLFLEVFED
How it was run: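 TR-UAS-bla-GripTite HEK 293 cells in medium with 2% charcoal/dextran FBS, 0.1 mM NEAA and 1 mM sodium pyruvate were treated with titrated compounds for 18 hrs at 37 C. Beta-lactamase reporter was read with CCF4 dye (ex 405, em 460/530 nm); EC50 from Hill fits.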

[13] = qHTS assay for small molecule antagonists of retinoid X receptor alpha signaling (AID 588546); conditions: HEK293T RXRa-UAS-bla, beta-lactamase ratio, antagonist mode; measured here: W530 green channel, cytotoxicity proxy;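 note: cells stimulated with 9-cis-retinoic acid as agonist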
How it was run: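 Beta-lactamase reporter inhibition, read as CCF4 fluorescence ratio (ex 405, em 460/530 nm) after 2 h at RT. HEK293T UAS-bla cells, 2500/well, were stimulated with 9-cis-RA at 500 or 100 nM final alongside test compound for 18 h at 37 C.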

[14] = target: Thyroid hormone receptor beta (Homo sapiens) (UniProt P10828); experiment: qHTS assay for small molecule antagonists of thyroid hormone receptor beta signaling (AID 588547; active = well fitted inhibition curve with a large enough effect in the signal ratio, with a control signal flat, not every such curve was filed as active; the % refers to the signal ratio;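 note: cells stimulated with 0.4 nM T3 agonist during compound exposure; series mostly up to about 77 µM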); conditions: TR-UAS-bla HEK293, beta-lactamase ratio, antagonist mode, 18 h
How it was run: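 Inhibition of T3-driven (0.4nM final) beta-lactamase reporter activity was measured over 0.59 nM to 92 uM compound after 18 h at 37 C. The cells were GripTite HEK293 TR-UAS-bla in charcoal/dextran-stripped serum, with CCF4 ratio read-out and IC50 from Hill fits.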

[15] = target: Tumor necrosis factor (Homo sapiens) (UniProt P01375); experiment: qHTS assay to identify small molecules that stimulate Tumor Necrosis Factor-alpha (TNF-alpha) secretion (AID 651757; active = well fitted curve in the direction sought with a large enough effect in the signal ratio; the % refers to the signal ratio)
Sequence of Tumor necrosis factor (Homo sapiens) (P01375 whole entry, looked up): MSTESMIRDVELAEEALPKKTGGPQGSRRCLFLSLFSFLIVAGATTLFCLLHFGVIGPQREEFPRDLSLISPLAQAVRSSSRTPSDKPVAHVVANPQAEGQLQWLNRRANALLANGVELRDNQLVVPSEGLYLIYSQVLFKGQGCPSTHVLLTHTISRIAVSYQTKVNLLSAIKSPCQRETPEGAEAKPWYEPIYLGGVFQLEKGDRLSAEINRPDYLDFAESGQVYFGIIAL
How it was run: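 Using 3000 THP-1 cells per well, compounds and controls were applied for 17 hrs at 37 C. Detection followed with two labeled anti-TNF-alpha antibodies (cryptate donor, XL665 acceptor) for 3 hr at room temperature, measured by TR-FRET.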

[16] = qHTS assay for environmental chemicals that activate the Aryl hydrocarbon Receptor (AhR) signaling pathway (AID 651777); conditions: 1A2-DRE human hepatoma cells, luciferase, 24 h; activation: stronger effect = higher value; note: nearly all actives have a fitted effect of over 15% in size
How it was run: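 Concentration–response screening used 1,200 1A2-DRE cells per well, 24 hr compound exposure (37 C, 5% CO2), and One-Glo luminescence as the AhR-driven CYP1A2 reporter signal.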

[17] = target: Nuclear receptor ROR-gamma (Homo sapiens) (UniProt P51449); experiment: qHTS assay for small molecule antagonists of the retinoid-related orphan receptor gamma (ROR-gamma) signaling pathway (AID 651802); note: nearly all actives have a fitted effect of over 60% in size; note: potency is the fitted concentration of half-maximal effect
Sequence of Nuclear receptor ROR-gamma (Homo sapiens) (P51449 whole entry, looked up): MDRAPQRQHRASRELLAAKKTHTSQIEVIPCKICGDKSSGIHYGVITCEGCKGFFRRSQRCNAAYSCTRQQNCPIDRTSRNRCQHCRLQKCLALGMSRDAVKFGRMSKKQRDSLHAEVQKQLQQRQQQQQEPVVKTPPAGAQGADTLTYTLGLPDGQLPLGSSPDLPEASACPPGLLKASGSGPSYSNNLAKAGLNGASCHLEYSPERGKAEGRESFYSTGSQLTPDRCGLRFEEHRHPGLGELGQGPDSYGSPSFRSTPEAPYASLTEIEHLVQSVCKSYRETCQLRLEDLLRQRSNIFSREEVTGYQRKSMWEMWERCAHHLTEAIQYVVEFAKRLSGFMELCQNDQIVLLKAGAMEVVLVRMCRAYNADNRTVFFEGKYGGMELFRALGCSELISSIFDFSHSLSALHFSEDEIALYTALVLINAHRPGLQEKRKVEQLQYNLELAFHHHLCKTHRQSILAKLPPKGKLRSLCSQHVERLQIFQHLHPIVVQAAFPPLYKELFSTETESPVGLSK
How it was run: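 Doxycycline-induced reporter activity in engineered CHO cells (TET-inducible ROR, RORE-LUC) was measured by luminescence after 16hr compound exposure at 37C.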

[18] = qHTS assay for small molecule antagonists of the retinoid-related orphan receptor gamma (ROR-gamma) signaling pathway - cell viability counter screen (AID 720652; active = well fitted curve in the direction sought with a large enough effect in the repeat runs; an effect the other way counts as inactive or inconclusive;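 note: CHO reporter cells with doxycycline-induced ROR-gamma expression; series mostly up to about 92 µM; compound exposure lasted 16 hr before ATP read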)
How it was run: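 ATP-based viability readout in the ROR-gamma reporter CHO cells after 16 hr compound exposure under doxycycline induction.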

[19] = Cell Viability - LYMP2-001 (AID 921);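 note: series mostly up to about 92 µM; cells exposed to compound for 24 h at 37 °C; nearly all actives have a fitted effect of over 70% in size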
How it was run: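 Steps: seed 2500 lymphoblastoid cells/well; 5 hr, 37 C; add compound; 24 hr, 37 C; CellTiter-Glo reagent, 30 min room temperature; read luminescence. Concentration-response modeled by Hill equation for AC50.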

[20] = target: Retinoic acid receptor RXR-alpha (Homo sapiens) (UniProt P19793); experiment: qHTS assay for small molecule agonists of retinoid X receptor alpha signaling (AID 588544; calls by dose curve; note: potency is the fitted concentration of half-maximal effect)
Sequence of Retinoic acid receptor RXR-alpha (Homo sapiens) (P19793 whole entry, looked up): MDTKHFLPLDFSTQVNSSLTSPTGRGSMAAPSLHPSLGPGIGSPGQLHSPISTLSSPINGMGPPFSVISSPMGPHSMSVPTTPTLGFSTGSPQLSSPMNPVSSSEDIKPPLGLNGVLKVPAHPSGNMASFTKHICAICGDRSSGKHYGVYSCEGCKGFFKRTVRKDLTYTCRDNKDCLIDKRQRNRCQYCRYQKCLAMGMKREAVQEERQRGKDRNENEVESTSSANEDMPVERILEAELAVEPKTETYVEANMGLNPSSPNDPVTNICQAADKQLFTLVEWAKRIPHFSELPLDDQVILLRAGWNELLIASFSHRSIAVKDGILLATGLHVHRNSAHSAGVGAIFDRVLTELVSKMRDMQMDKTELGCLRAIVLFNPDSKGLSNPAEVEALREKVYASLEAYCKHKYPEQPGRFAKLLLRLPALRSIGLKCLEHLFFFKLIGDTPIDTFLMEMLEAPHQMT

Compound	outcome [1]	Potency [2]	Potency [3]	Potency [4]	Potency [5]	Potency [6]	Potency [7]	Potency [8]	Potency [9]	Potency [10]	outcome [11]	outcome [12]	max response [13]	activity change % (negative = inhibition) [14]	outcome [15]	activation [16]	Potency [17]	Potency [18]	Potency [19]	Potency [20]
Oc1cccc(O)c1O	inactive	–	–	–	–	–	–	–	–	–	–	–	–	–	–	–	–	–	–	–
C=C(C)C1CC=C(C)C(O)C1 (stereo not given)	inactive	–	–	–	–	–	–	–	–	–	–	–	–	–	–	–	–	–	–	–
c1ccc(-c2ccccc2)cc1	inactive	inactive	inactive	inactive	inactive	inactive	inactive	inactive	inactive	inactive	inactive	inactive	-7.26% and -12.6%	-3.07% (inactive) and -0.354% (inactive)	inactive	-0.623% (inactive) and 2.83% (inactive)	inactive	inactive	–	–
CCCCCCCCCCCC(=O)O	inactive	–	–	–	–	–	–	–	–	–	–	–	–	–	–	–	–	–	–	–
CCN(CC)c1ccccc1	–	inactive	inactive	inactive	inactive	inactive	inactive	inactive	inactive	inactive	inactive	inactive	-5.5%	-7.69% (inactive)	inactive	-0.415% (inactive)	inactive	inactive	inactive	inactive
CC1=CCC2CC1C2(C)C (stereo not given)	inactive	–	–	–	–	–	–	–	–	–	–	–	–	–	–	–	–	–	–	–
C[C@]12CC[C@H]3[C@@H](CCC4=CC(=O)CC[C@@]43C)[C@@H]1CC[C@@H]2O	inactive	inactive	inactive	inactive	inactive	inactive	inactive	inactive	–	–	–	inactive	–	14.5% (inactive)	inactive	-1.35% (inactive)	26.6 µM (active)	inactive	inactive	12.6 µM (active)
COC1=CC(=O)O[C@@H](/C=C/c2ccc3c(c2)OCO3)C1	inactive	inactive	inactive	inactive	inactive	inactive	inactive	inactive	–	–	inactive	inactive	10.1%	4.69% (inactive)	–	3.16% (inactive)	inactive	inactive	inactive	–
Cc1ccccc1N	inactive	inactive	inactive	inactive	inactive	inactive	inactive	inactive	–	–	–	inactive	-2.57%	0.476% (inactive) and 3.77% (inactive)	inactive	4.33% (inactive) and 3.03% (inactive)	inactive	inactive	inactive	inactive
O=NN(c1ccccc1)c1ccccc1	inactive	inactive	inactive	inactive	inactive	inactive	inactive	inactive	inactive	inactive	inactive	inactive	-5.84% and -1.3%	-20.2% (inactive) and 4.93% (inactive)	inactive	0.195% (inactive) and 0.974% (inactive)	inactive	inactive	inactive	inactive
Oc1ccc(Cl)cc1Cl	inactive	–	inactive	inactive	inactive	inactive	inactive	inactive	inactive	inactive	inactive	inactive	-7.11% and -14.1%	16.9% (inactive) and -6.49% (inactive)	inactive	0.13% (inactive) and 0.875% (inactive)	inactive	inactive	inactive	inactive
Clc1cccc(C(Cl)(Cl)Cl)n1	–	–	inactive	inactive	inactive	inactive	inactive	inactive	inactive	inactive	inactive	inactive	-2.2% and -16.3%	-14.1% (inactive) and -4.27% (inactive)	inactive	-1.44% (inactive) and -0.611% (inactive)	inactive	inactive	inactive	inactive
Cc1ccc2ccccc2c1	inactive	inactive	inactive	inactive	inactive	inactive	inactive	inactive	inactive	inactive	inactive	inactive	-12.4%	0.181% (inactive)	inactive	1.58% (inactive)	inactive	inactive	inactive	inactive
CC(C)(C)OOC(C)(C)C	inactive	inactive	inactive	inactive	inactive	inactive	inactive	inactive	inactive	inactive	inactive	inactive	-12.4%	-4.91% (inactive)	inactive	-0.903% (inactive)	inactive	inactive	inactive	inactive
O=C(Cl)/C=C/C(=O)Cl	inactive	inactive	inactive	inactive	inactive	inactive	inactive	inactive	inactive	inactive	inactive	inactive	-3.67%	2.64% (inactive)	inactive	-0.935% (inactive)	inactive	inactive	inactive	inactive
C=CCOC(C)=O	–	inactive	inactive	inactive	inactive	inactive	inactive	inactive	inactive	inactive	inactive	–	-2.08%	14.6% (inactive)	inactive	-0.904% (inactive)	inactive	inactive	inactive	inactive
CCCSC(=O)Cl	inactive	inactive	inactive	inactive	inactive	inactive	inactive	inactive	inactive	inactive	inactive	inactive	-2.55%	-14.3% (inactive)	inactive	-0.385% (inactive)	inactive	inactive	inactive	inactive
